# Assay results from ChEMBL document CHEMBL1961873, “Compounds: GSK PKIS; Assays: Nanosyn kinase panel” (2012).
# Experiments:
# [1] = biological target: T1, Muscle, skeletal receptor tyrosine-protein kinase (Homo sapiens) (UniProt O15146); conditions: at 1 µM;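 note: reported value is the mean percent inhibition of MuSK kinase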
# T1 sequence (whole entry): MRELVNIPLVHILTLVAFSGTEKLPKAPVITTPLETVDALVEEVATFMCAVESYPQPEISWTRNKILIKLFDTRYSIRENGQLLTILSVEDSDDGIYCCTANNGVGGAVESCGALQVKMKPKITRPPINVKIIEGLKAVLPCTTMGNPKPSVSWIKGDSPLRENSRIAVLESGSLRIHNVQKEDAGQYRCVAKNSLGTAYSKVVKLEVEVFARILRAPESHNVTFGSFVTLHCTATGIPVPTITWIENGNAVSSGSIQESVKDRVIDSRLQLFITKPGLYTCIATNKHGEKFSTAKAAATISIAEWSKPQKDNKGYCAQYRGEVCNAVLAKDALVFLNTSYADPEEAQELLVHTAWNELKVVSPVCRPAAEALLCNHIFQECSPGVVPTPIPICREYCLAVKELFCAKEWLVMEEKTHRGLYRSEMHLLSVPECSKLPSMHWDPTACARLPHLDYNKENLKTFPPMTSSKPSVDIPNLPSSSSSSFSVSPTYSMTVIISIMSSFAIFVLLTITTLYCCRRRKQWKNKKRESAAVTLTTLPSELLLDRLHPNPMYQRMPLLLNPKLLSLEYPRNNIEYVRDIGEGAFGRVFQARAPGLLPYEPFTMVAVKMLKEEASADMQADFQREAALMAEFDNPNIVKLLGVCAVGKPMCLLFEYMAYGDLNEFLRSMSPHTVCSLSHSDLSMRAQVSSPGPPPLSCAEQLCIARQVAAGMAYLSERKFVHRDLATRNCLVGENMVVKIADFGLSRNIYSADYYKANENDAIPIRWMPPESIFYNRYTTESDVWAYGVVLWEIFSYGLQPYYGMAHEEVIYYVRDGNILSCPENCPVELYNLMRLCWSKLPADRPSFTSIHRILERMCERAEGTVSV
# [2] = biological target: Platelet-derived growth factor receptor alpha (Homo sapiens) (UniProt P16234); conditions: at 0.1 µM
# [3] = biological target: Platelet-derived growth factor receptor alpha (Homo sapiens) (UniProt P16234); conditions: at 1 µM
# [4] = system: Platelet-derived growth factor receptor alpha (Homo sapiens), P16234 [D842V]; conditions: at 0.1 µM
# [5] = system: Platelet-derived growth factor receptor alpha (Homo sapiens), P16234 [D842V]; conditions: at 1 µM
# [6] = system: Platelet-derived growth factor receptor alpha (Homo sapiens), P16234 [T674I]; conditions: at 0.1 µM
# [7] = system: Platelet-derived growth factor receptor alpha (Homo sapiens), P16234 [T674I]; conditions: at 1 µM
# [8] = system: Platelet-derived growth factor receptor alpha (Homo sapiens), P16234 [V561D]; conditions: at 0.1 µM
# [9] = system: Platelet-derived growth factor receptor alpha (Homo sapiens), P16234 [V561D]; conditions: at 1 µM
# [10] = biological target: Platelet-derived growth factor receptor beta (Homo sapiens) (UniProt P09619); conditions: at 0.1 µM
# [11] = biological target: Platelet-derived growth factor receptor beta (Homo sapiens) (UniProt P09619); conditions: at 1 µM
# [12] = biological target: Tyrosine-protein kinase FRK (Homo sapiens) (UniProt P42685); conditions: at 0.1 µM
# [13] = biological target: Tyrosine-protein kinase FRK (Homo sapiens) (UniProt P42685); conditions: at 1 µM
# [14] = biological target: Protein-tyrosine kinase 2-beta (Homo sapiens) (UniProt Q14289); conditions: at 0.1 µM
# [15] = biological target: Protein-tyrosine kinase 2-beta (Homo sapiens) (UniProt Q14289); conditions: at 1 µM
# [16] = biological target: Proto-oncogene tyrosine-protein kinase receptor Ret (Homo sapiens) (UniProt P07949); conditions: at 0.1 µM
# [17] = biological target: Proto-oncogene tyrosine-protein kinase receptor Ret (Homo sapiens) (UniProt P07949); conditions: at 1 µM
# [18] = system: Proto-oncogene tyrosine-protein kinase receptor Ret (Homo sapiens), P07949 [V804L]; conditions: at 0.1 µM
# [19] = system: Proto-oncogene tyrosine-protein kinase receptor Ret (Homo sapiens), P07949 [V804L]; conditions: at 1 µM
# [20] = system: Proto-oncogene tyrosine-protein kinase receptor Ret (Homo sapiens), P07949 [Y791F]; conditions: at 0.1 µM
# Sequence of Protein-tyrosine kinase 2-beta (Homo sapiens) (Q14289 whole entry, looked up): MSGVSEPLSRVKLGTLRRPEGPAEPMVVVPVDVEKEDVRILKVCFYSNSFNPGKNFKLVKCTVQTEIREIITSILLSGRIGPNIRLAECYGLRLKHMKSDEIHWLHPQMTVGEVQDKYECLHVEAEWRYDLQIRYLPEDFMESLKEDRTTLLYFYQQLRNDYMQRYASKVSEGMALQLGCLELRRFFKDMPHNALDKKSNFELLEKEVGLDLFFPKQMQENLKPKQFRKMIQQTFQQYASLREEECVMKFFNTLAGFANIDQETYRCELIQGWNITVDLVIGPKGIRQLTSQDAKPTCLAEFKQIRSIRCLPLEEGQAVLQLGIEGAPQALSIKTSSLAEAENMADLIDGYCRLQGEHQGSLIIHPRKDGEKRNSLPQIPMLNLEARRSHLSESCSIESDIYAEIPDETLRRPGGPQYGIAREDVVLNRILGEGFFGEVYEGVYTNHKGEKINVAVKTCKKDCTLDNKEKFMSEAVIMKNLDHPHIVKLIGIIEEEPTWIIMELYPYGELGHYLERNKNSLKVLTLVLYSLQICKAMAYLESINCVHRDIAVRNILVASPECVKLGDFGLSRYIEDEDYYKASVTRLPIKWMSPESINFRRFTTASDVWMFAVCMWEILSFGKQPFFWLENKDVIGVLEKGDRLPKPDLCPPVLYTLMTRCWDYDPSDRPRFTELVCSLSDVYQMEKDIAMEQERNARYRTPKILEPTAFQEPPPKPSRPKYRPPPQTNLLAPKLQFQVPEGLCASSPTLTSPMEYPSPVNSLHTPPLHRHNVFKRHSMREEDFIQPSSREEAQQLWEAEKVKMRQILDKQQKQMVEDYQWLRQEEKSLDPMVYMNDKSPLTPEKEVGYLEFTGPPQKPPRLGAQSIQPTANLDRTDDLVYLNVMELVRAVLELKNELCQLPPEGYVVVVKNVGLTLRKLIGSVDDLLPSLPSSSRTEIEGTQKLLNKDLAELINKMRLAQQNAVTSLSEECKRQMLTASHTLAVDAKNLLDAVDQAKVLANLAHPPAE
# Sequence of Proto-oncogene tyrosine-protein kinase receptor Ret (Homo sapiens), P07949 [V804L] (P07949 whole entry V804L): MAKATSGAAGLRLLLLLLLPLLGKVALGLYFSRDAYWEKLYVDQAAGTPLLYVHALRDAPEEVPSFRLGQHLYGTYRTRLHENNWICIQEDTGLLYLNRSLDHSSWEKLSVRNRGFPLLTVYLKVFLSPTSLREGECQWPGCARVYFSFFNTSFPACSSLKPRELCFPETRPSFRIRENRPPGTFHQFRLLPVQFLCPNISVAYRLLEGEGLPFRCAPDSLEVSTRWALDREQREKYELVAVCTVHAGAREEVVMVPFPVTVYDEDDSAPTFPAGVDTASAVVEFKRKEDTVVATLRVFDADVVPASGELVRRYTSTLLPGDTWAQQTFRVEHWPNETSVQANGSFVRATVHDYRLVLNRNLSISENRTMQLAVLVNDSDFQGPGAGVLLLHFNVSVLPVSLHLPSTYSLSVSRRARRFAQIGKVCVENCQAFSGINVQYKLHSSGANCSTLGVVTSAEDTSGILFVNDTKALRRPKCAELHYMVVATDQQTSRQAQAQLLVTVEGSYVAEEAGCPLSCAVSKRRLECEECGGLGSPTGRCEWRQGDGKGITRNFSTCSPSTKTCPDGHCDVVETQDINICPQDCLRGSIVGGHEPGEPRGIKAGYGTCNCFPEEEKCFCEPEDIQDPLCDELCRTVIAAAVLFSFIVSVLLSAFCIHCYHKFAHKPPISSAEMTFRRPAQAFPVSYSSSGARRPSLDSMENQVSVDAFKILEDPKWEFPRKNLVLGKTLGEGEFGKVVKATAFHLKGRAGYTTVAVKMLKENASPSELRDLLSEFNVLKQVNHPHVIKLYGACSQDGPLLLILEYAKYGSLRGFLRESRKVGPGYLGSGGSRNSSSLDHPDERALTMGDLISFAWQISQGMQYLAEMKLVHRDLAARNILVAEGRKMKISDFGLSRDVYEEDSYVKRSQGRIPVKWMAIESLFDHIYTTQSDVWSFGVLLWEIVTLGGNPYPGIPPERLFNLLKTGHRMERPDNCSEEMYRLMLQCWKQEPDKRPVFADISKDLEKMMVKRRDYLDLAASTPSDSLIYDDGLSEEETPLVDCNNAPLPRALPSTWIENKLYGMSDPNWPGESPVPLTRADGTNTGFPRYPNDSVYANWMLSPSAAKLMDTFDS
# Sequence of Platelet-derived growth factor receptor beta (Homo sapiens) (P09619 whole entry): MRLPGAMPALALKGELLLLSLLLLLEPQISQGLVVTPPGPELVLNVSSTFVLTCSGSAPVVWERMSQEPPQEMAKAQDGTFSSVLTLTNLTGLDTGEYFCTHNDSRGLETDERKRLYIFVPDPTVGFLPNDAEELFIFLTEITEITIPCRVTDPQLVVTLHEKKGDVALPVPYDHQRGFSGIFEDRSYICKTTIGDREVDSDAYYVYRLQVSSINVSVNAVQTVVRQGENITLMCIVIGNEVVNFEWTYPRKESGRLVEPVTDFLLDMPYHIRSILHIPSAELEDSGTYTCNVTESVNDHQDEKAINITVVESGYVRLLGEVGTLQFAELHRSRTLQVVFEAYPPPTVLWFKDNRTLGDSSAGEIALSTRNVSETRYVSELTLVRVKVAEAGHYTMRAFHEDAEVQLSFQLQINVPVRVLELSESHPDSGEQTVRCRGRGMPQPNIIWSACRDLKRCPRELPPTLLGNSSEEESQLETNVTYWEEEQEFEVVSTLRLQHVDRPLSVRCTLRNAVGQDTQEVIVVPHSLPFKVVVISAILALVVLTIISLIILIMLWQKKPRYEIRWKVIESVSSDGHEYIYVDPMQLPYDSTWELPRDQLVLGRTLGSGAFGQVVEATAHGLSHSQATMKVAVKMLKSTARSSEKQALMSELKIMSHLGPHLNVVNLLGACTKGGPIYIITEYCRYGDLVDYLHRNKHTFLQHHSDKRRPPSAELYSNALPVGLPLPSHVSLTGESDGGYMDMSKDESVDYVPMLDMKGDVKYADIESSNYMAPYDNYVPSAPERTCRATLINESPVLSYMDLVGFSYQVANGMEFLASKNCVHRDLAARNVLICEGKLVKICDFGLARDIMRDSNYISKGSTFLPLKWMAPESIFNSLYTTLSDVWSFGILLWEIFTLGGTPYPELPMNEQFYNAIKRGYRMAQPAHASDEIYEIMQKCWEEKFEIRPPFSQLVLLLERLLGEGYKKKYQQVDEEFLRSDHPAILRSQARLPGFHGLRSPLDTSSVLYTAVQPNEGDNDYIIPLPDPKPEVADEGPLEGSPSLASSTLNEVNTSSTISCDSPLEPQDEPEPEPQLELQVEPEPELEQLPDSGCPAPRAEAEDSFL
# Sequence of Proto-oncogene tyrosine-protein kinase receptor Ret (Homo sapiens) (P07949 whole entry): as the sequence (P07949 whole entry V804L) above, with L804V counted along it
# Sequence of Tyrosine-protein kinase FRK (Homo sapiens) (P42685 whole entry): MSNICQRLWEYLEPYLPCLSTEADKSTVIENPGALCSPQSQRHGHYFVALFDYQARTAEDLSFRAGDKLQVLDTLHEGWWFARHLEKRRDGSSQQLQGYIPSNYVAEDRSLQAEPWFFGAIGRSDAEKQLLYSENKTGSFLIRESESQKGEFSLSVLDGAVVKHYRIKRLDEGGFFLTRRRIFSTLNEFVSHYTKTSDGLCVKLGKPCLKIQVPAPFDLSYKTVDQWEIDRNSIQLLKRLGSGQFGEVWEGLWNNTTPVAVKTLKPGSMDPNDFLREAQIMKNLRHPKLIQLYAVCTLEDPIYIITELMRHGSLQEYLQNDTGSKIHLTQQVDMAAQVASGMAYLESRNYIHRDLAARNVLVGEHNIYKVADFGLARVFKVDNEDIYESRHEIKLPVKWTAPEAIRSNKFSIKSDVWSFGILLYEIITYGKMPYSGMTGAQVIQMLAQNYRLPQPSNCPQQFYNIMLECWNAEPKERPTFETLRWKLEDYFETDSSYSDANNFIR
Structure (SMILES),inhibition [1] [%],inhibition [2] [%],inhibition [3] [%],inhibition [4] [%],inhibition [5] [%],inhibition [6] [%],inhibition [7] [%],inhibition [8] [%],inhibition [9] [%],inhibition [10] [%],inhibition [11] [%],inhibition [12] [%],inhibition [13] [%],inhibition [14] [%],inhibition [15] [%],inhibition [16] [%],inhibition [17] [%],inhibition [18] [%],inhibition [19] [%],inhibition [20] [%]
CCn1c(-c2nonc2N)nc2cncc(C(=O)N3CCNCC3)c21,4.88,6.44,9.34,1.69,6.27,4.21,6.95,1.16,4.29,1.44,4.8,3.81,4.59,4.67,9.07,4.73,6.87,3.5,6.04,5.85
CCn1c(-c2nonc2N)nc2c(C#CC(C)(C)O)nc(OC[C@@H](N)c3ccccc3)cc21,2.97,3.38,30.9,3.93,39,1.39,27.6,-2.3,19.5,7.96,50.8,1.13,1.5,-0.92,9.22,7.49,41.1,2.03,14.4,10.7
CCn1c(-c2nonc2N)nc2c(N3CCCC3)nccc21,3.11,-0.08,6.63,1.78,3.11,0.33,0.11,3.21,3.61,3.37,8.55,-0.17,0,1.2,-3.88,4.49,20.8,0.68,-0.73,0
Fc1cccc(COc2ccc(Nc3ncnc4cc(-c5ccc[nH]5)sc34)cc2Cl)c1,6.25,9.2,15.6,2.17,4.7,4.02,4.37,2.42,5.59,3.02,8.52,2.14,2.25,7.86,11.5,9,11.5,3.25,8.38,7.54
COc1ccc(-c2ccncc2)cc1C(N)=O,8.58,10.2,15.4,1.62,4.35,5.26,8.98,3.41,6.77,5.16,11.4,4.92,5.68,5.98,11.3,3.52,6.29,2.72,9.41,4.39
COc1cc(C=NNc2ncnc3c2cnn3-c2ccccc2)ccc1O,43.8,28.2,78.2,24.6,79.5,13.7,39.1,15.1,68.9,18.1,68.9,0.86,3.44,4.69,14.2,43.5,80.6,13.6,46.3,36.3
CC1=C(C(=O)Nc2ccc3[nH]ncc3c2)C(c2ccc(F)cc2)NC(=O)N1 (stereo not given),5.88,4.38,10.7,1.76,3.2,3.58,3.03,3.01,3.64,3.65,6.86,1.9,1.47,10.1,8.37,6.58,35,6.27,35.5,8.37
COc1ccc(COc2ccc(Cc3cnc(N)nc3N)cc2OC)cc1,9.52,10.9,15.7,0.95,1.88,2.62,1.3,2.4,5.93,8.68,10,-0.22,2.07,-3.39,-2.43,9.65,9.77,6.53,9.69,12.4
CCn1c(-c2nonc2N)nc2cnc(Oc3cccc(NC(=O)c4ccc(OCCN5CCOCC5)cc4)c3)cc21,-1.35,5.93,9.57,1.95,4.64,4.39,9.13,3.13,3.7,2.12,9.39,2.25,0.86,4.56,13,6.91,10.4,2.37,6.08,5.99
Cn1cc(C=C2C(=O)Nc3cccnc32)c2ccccc21,12.8,19.5,65.3,9.02,47.1,5.86,20.2,12.4,58.7,12.5,42,0.71,3.75,5.59,25.2,–,–,–,–,–
CS(=O)(=O)CCNCc1nc(-c2ccc3ncnc(Nc4ccc(F)c(Cl)c4)c3c2)cs1,2.48,11.7,25.9,1.4,10.4,10.8,8.67,2.8,9.09,3.34,9.07,-0.58,2.43,-0.72,1.64,4.76,13.1,5.1,11,7.75
CN1CCC(C(=O)Nc2n[nH]c3nnc(-c4ccccc4)cc23)CC1,5.06,5.74,16.5,3.37,3.2,6.86,7.55,7.2,6.38,2.43,7.79,2.63,2.86,13.3,15.2,1.29,2.61,4.66,14.7,3.08
CS(=O)(=O)CCNCc1ccc(-c2ccc3ncnc(Nc4ccc(OCc5ccccc5)c(Cl)c4)c3c2)o1,4.27,6.84,9.41,2.28,2.49,8.72,11.1,4.4,4.91,2.08,5.7,0.96,2.22,5.42,5.81,4.78,9.58,9.04,12.4,10.2
CC(C)=Cc1cccc2c1/C(=N/Nc1ccc(S(N)(=O)=O)cc1)C(=O)N2,36.3,20.3,64.9,12.2,58.5,7.43,46.5,15,62.5,17.4,62.6,1.44,5.49,3.24,27.5,14.8,60.7,16.4,67.4,6.44
